Measurements reported in the supplement of paper PMC3334620.
Over roughly 33,000 sequences, “E-score (-0.5 to 0.5)” has its median near -0.053; the highest 2% begin near 0.37. The sample as a whole holds a higher share of the highest values than the screen did.

Target: Hap1 (UniProt P0CE41)
Test: PBM E-score (8-mer binding enrichment) (E-score (-0.5 to 0.5)); higher = stronger / more preferred TF binding
Conditions: protein concentration: 200 nM; construct: GST-DNA-binding domain
Outline: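 Each ungapped eight-base word and its reverse complement, pooled, received an E-score from the Universal PBM Analysis Suite. Underlying scans, normalised with masliner, recorded fluorescent anti-GST bound to GST-tagged yeast transcription factors. These were applied at about 100-200 nM to universal all-10-mer Agilent arrays double-stranded by primer extension.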

UniProt P0CE41, sequence (P0CE41 whole entry): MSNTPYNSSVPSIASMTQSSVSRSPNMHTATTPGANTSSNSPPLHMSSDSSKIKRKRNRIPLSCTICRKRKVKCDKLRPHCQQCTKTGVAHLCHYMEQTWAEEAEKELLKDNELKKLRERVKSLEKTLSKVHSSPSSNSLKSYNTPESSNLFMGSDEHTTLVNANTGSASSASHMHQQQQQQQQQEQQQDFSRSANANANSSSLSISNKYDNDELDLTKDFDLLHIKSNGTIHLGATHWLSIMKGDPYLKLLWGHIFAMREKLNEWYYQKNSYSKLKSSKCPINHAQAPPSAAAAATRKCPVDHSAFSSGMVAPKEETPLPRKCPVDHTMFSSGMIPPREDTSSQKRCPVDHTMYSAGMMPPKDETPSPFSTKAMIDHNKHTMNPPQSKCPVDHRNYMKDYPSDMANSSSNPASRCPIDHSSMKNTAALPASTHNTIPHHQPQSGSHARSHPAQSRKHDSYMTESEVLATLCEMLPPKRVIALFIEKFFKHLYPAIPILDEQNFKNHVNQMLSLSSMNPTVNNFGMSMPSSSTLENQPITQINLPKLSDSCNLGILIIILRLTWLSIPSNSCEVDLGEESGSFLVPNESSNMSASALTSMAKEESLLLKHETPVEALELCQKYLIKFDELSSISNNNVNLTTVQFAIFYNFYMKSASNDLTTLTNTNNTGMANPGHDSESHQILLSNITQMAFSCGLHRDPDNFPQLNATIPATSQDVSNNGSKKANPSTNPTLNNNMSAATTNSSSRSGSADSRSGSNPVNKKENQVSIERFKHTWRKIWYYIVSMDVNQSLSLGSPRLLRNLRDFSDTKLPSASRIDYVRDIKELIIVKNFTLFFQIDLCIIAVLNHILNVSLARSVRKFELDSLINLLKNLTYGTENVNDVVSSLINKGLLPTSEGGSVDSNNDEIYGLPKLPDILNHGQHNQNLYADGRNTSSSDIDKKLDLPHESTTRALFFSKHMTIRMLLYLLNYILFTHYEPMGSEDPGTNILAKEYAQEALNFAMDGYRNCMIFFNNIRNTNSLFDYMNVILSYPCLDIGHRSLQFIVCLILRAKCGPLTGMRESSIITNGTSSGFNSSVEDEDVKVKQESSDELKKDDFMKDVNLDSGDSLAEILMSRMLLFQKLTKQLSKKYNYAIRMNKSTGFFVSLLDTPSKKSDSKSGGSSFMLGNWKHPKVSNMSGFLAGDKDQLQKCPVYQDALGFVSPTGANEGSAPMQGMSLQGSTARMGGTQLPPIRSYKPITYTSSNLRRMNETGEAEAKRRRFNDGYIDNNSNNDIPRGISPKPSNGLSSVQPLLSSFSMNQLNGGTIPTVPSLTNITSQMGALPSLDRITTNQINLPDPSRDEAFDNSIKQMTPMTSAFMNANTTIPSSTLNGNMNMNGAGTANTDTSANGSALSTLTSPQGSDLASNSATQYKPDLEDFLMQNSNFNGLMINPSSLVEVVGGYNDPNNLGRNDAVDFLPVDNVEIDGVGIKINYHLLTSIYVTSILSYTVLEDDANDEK

Sequence | PBM E-score
GCCTGAAC | -0.0686
CGCGAGGA | 0.0251
ATCTAAGC | -0.0574
AGCCGAAC | 0.227
GCCGATCC | 0.258
AGAGTAGA | 0.0496
GAGGCCAA | -0.0324
GGGGGTAC | 0.215
AGGAGATA | 0.253
ATCCCGGC | 0.339
ACTTCGGA | 0.403
TGCCGGAA | 0.365
CGAGCGGA | 0.37
AGGGAATG | -0.197
GTTCCGGA | 0.383
ACGGAGAA | 0.27
AAGCCGAC | 0.298
CATGTCCC | -0.054
ATCAACAC | -0.154
GTCCACTA | -0.102
CCGGCCTC | 0.182
CCGGGGAA | 0.372
TTCGCGAA | 0.138
ACAAGGCA | -0.133
ACCTGCTG | -0.058

Sequence | PBM E-score
GAGGGAGC | -0.175
ACGGAAAA | 0.317
AGTCCGAG | 0.428
GAAACCGA | 0.274
ACTGGGAG | -0.0791
GCCGGCGA | 0.364
AAGCCGGG | 0.238
ATTCTCCG | 0.394
ATAGTAGC | 0.0136
TATTCGGA | 0.37
AGTCCGTC | 0.325
GGGACGAC | -0.117
CACCCCAC | -0.026
TCCTGCCA | -0.12
CAGTCCGC | 0.0912
GAAAAGTA | -0.0758
AGACCGGA | 0.334
CCTTGTCA | -0.311
AACCCGAC | 0.32
AAGAACTT | -0.101
AGGAGTTC | -0.143
TAACCGGA | 0.417
AAAGCCGG | 0.439
TGCCGACA | 0.223
GTGTCCCA | 0.0086

Sequence | PBM E-score
CGGACATA | 0.489
CGAGATGC | -0.0846
ATAAGAAG | 0.0696
ATACCGGC | 0.398
CGCAGCAA | -0.197
AAAGCCGT | 0.322
CCGGAGTC | 0.356
AACCGGCC | 0.344
ACAGACCT | -0.0718
ATTTTCCA | -0.0537
ACATTTAA | -0.0555
ACCGGAGG | 0.399
CCGAAATC | 0.401
ACTCCGTG | 0.292
CCCGGCAG | 0.21
CGCGAATA | 0.182
ACATCCGA | 0.382
CAGTGTGC | -0.139
CAGCTACA | -0.156
CTTGGTGA | -0.102
CCGACGAG | 0.259
ACCGGATC | 0.296
CGGCCGTA | 0.417
CCGGGCAA | 0.322
ATCTCGGG | 0.356

Sequence | PBM E-score
ACCCCCAG | -0.25
GCTTCATA | -0.0731
CGGGGCAA | 0.198
AGGTCCCA | -0.174
AATCCGAC | 0.363
ACGGGGAT | 0.383
ACAGGTTC | -0.216
TGGATACA | -0.288
CAGCCGGA | 0.33
ATATCGTA | 0.11
GAATGCAC | -0.00315
CTACCGCA | 0.108
AGCTTGCC | -0.108
GCCCGACA | 0.255
AGCGTACT | -0.0657
CGTTCCAG | -0.157
AAGGACAG | -0.182
ATCTACGG | 0.299
ATCCCGGA | 0.36
GAGTGTCA | -0.145
GAAACGTC | -0.0511
TCCCCGCA | 0.303
AAACACCG | 0.388
GTTATCGA | 0.165
GGCCATAC | 0.17

Sequence | PBM E-score
CCCGTCTA | -0.0612
GGAGATAC | 0.438
AATACCAT | -0.0062
GTTTTAGA | 0.00012
GGGCCGGA | 0.355
CGTCCGCA | 0.228
AGGCCGTA | 0.0497
ATATCCGG | 0.452
AGGCGCCG | 0.0638
CCTCGGAG | 0.394
AGGTTCGA | -0.0833
AACACCGA | 0.446
GGCGGTAC | 0.0136
TCTCCCAA | -0.0542
GCTCGGAC | 0.403
GCTAGGGA | -0.228
ACCGGCCA | 0.284
GTGCGAGA | -0.179
CCGGACCC | 0.374
CGGAGCGA | 0.331
GTCCGGTA | 0.419
CCGGTACG | 0.342
AACGATAC | -0.2
CCGGAAAC | 0.426
ACCCCGGA | 0.37

Sequence | PBM E-score
CGTCCAAA | 0.0813
CCATGGCC | -0.0324
AGTACGGG | -0.028
ATCTCCCC | 0.0474
AAGTTTAT | 0.145
ACTAGTAC | -0.173
GCACTCGC | -0.0299
AGGACATA | -0.187
AGGTGAAG | -0.184
CGACCACG | 0.0929
CTGAGATC | -0.171
TCTGTGAA | -0.101
AGCTCGGG | 0.363
GATTCTAC | -0.0077
TCAAAAGA | -0.152
ATCGGGCA | 0.238
AGCGGCCG | 0.325
CCGGAAGA | 0.365
ACACTCAG | -0.208
CAGGGGAG | -0.137
AACTCCAA | -0.0924
CTAACTGC | -0.0433
CGGCAGGA | 0.175
ATGGTCAA | -0.23
GTCCGTTA | 0.444

Sequence | PBM E-score
CATATGGG | 0.0423
ATGAAGCG | -0.208
GGGTATGA | 0.0413
CGATATAA | 0.308
CCAGCGAA | -0.0597
GGTCCGAC | 0.392
GTCGGCGA | 0.218
AGAAGGAG | -0.248
ATGCGTAA | -0.0748
ACCCGCCA | -0.0193
CCGAAAAA | 0.398
CTCCGAGC | 0.386
ACATGGAC | -0.143
TAGGACCA | -0.0211
CGGATTAG | 0.305
CGGATGTA | 0.427
AATACCGT | 0.252
ATTTACCC | 0.0884
AGTTTCCA | -0.133
CGACGGAG | 0.287
ACACACCC | 0.117
CGAGCAAG | -0.182
GCCGATGA | 0.373
CCTCCTCG | -0.147
AGTCCGGC | 0.389

Sequence | PBM E-score
GGGACCTA | 0.116
GGACCTAA | 0.371
GAATTTAC | 0.0854
AAACCCGA | 0.439
ACCCGAAA | 0.31
ATCCGGTA | 0.357
CGGCTTAA | 0.391
ACAATCAT | -0.0714
ATTCGTAC | 0.00708
ATGTCCCG | 0.234
CCGGAGAC | 0.373
CGGCGATA | 0.472
AGTTTCCC | -0.0919
CTACTAAC | -0.214
CGGGGTTA | 0.485
ACCGGAAG | 0.333
ACTAGACA | -0.0952
GCAAGGAC | -0.115
AGGGATGA | -0.133
TCCGGCAA | 0.326
AGAGATGG | -0.0221
CACCGGAG | 0.341
AATACGCG | 0.0739
GGCTCCGA | 0.221
AATATCGC | 0.314

Sequence | PBM E-score
GCCGGAGA | 0.372
CGGACGGC | 0.327
TCACTTAA | -0.167
CATGTCCA | -0.0578
CCAGACCA | -0.187
CTGGACGA | -0.158
GCCGGTGA | 0.274
GGCATACC | 0.107
ACGTCTGG | -0.202
ACTCCGCG | 0.371
AAGGCCGA | 0.435
AAGTCCTA | 0.0348
CGGCGCCG | 0.406
AAGTCCGA | 0.467
CGCGACTA | 0.197
ACATTGGA | -0.0771
GAAATCGC | 0.196
ATGTTTCA | -0.21
ACGGACAG | 0.113
